From PubChem BioAssay AID690 (Sanford-Burnham Center for Chemical Genomics, 2007)
Out of some 96,000 compounds screened, about 80 (0.08%) were called active. No rule for the calls is given here. Only a sample is shown. Measured potencies and affinities stand elsewhere.

target: Alkaline phosphatase, placental type (Homo sapiens) (UniProt P05187); experiment: inhibition of human placental alkaline phosphatase – biochemical, luminescence, HTS (AID 690); conditions: purified PLAP, luminescent substrate; at 20 µM; active compounds read high
Sequence (P05187 whole entry, looked up): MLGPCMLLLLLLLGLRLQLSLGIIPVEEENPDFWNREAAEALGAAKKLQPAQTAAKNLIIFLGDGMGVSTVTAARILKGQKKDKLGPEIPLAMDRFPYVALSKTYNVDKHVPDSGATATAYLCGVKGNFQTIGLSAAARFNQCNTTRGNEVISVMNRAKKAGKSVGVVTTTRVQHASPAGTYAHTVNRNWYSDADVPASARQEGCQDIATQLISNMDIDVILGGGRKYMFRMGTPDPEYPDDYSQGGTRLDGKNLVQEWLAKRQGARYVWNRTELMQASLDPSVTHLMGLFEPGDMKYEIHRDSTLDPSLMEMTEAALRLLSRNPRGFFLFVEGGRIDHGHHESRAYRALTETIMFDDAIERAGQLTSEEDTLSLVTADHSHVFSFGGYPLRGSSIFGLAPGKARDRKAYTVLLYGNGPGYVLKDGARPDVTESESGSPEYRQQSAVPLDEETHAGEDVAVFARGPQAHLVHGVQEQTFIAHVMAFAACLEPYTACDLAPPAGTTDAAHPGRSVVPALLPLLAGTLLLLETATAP

inhibition, inactive:
CCOc1ccc(NC(N)=O)cc1OCC 13.6%
O=P(O)(O)c1ccccc1OCCOCCOc1ccccc1P(=O)(O)O 17.4%
O=P(O)(O)c1ccccc1OCCCCCOc1ccccc1P(=O)(O)O 21.2%
CSC1=C(C#N)C(c2ccccc2C)C(C#N)=C(N)N1 (stereo not drawn) 17.9%
O=C(NC(Cc1ccc(F)cc1)C(=O)O)c1ccccc1 (stereo not drawn) -2.2%
Cc1cc(C)n2nc(SCc3nnc(SCc4ccccc4)s3)nc2n1 -20.5%
COC(=O)c1cc(NC(=O)C2COc3ccccc3O2)ccc1Cl (stereo not drawn) 28.8%
Cc1c(NC(=O)C(C)OC(=O)CNC(=O)c2ccccc2)c(=O)n(-c2ccccc2)n1C (stereo not drawn) 5.2%
O=C(CSc1n[nH]c(-c2ccccc2)n1)c1ccccc1 -11.7%
CC(C)(C)c1ccc(C(=O)CSc2nc3ccccc3c(=O)[nH]2)cc1 -9.7%
O=C(CSc1n[nH]c(-c2ccncc2)n1)c1ccccc1 7.6%
Cc1ccc(C(=O)CSc2nc3ccccc3c(=O)[nH]2)cc1 -27.5%
COc1ccc(Cn2c(CCC(=O)Nc3ccc(CC#N)cc3)nc3cccnc32)cc1 11.1%
O=C(C[n+]1ccc(C(=O)N/N=C/c2ccc(OCc3ccccc3)cc2)cc1)c1ccccc1 41.8%
O=C(C[n+]1ccc(C(=O)N/N=C/c2ccc(O)cc2)cc1)c1ccccc1 23.2%
CC(=O)NC1C(=O)N=C(SCC(=O)NC(C)c2ccccc2)NC1=O (stereo not drawn) -18.8%
C=CCNS(=O)(=O)CC12CCC(CC1=O)C2(C)C (stereo not drawn) 4.8%
O=C(Nc1cc(N2CCOCC2)ncn1)Nc1cccc2ccccc12 14.5%
O=C(NC1(C(F)(F)F)Oc2ccccc2O1)N1CCCC1 -7.5%
CCOC(=O)Cc1csc(NC(=O)NC2(C(F)(F)F)Oc3ccc(Cl)cc3O2)n1 (stereo not drawn) 30.3%
O=C(Nc1cc(N2CCOCC2)ncn1)c1ccccc1 1.3%
CC(=O)OC(C)(C)C#CCN1CCCC1 24.5%
CC(=O)N1CCN(C(=S)c2ccc([N+](=O)[O-])cc2)CC1 12.8%
Cc1[nH]c2ccccc2c1/C=N/n1cnnc1 7.5%
Cc1[nH]c2ccccc2c1C(=O)/C=C/c1ccccc1 10.6%
Cc1nn(CC(O)Cn2cnc3c2c(=O)n(C)c(=O)n3C)c(C)c1Br (stereo not drawn) -1.6%
CCOc1cccc(-c2nc(C(N)=O)c3[nH]c(=O)n(-c4cccc(Cl)c4)c3n2)c1O -27.5%
COc1ccc(OCCNc2cc(Cl)ccc2[N+](=O)[O-])cc1 4.1%
COc1cccc(OCCNc2cc(N3CCCCC3)ccc2[N+](=O)[O-])c1 -2.3%
CCC(=O)NCCc1nc2cc(NC(=O)c3ccccc3OC)ccc2n1C -60.5%
CCOC(=O)c1c(C)n(CC(COC(C)=O)OC(C)=O)c2ccc(OC(C)=O)cc12 (stereo not drawn) -45.7%
CCCCN(CCCC)S(=O)(=O)c1ccc(C(=O)Nc2nnc(CSC)o2)cc1 -15.3%
c1ccc([C@H]2CC3C[C@@H](c4ccccc4)N2O3)cc1 -8.8%
O=C(NC1CCCCCC1)c1nc2ncccn2n1 2.9%
CCOc1cc(/C=C2\CCC/C(=C\c3cc(Cl)c(O)c(OCC)c3)C2=O)cc(Cl)c1O 26.7%
COc1cc(/C=N/N(C)c2ccccc2)cc(Cl)c1O 5.2%
N#CC(/C(=N/S(=O)(=O)c1cccs1)c1ccccc1)c1nc2ccccc2[nH]1 (stereo not drawn) -67.4%
O=C(Nc1ccc(Br)cc1)c1cnccn1 -8.2%
Cc1nc2c(cc(Oc3ccc(S(=O)(=O)N4CCOCC4)cn3)c3ccsc32)s1 -48.6%
CN(C)C(C(=O)NC1CCCCC1)c1ccc(Cl)cc1 (stereo not drawn) -18%
O=C(Nc1ccc2c(c1)OCCO2)C1c2ccccc2C(=O)N2CCc3ccccc3C12 (stereo not drawn) 14.8%
Clc1ccc(/C=C/c2nc3ccccc3[nH]2)cc1 4.3%
Clc1cccc(Cl)c1/C=C/c1nc2ccccc2[nH]1 14.1%
Clc1nc(-c2n[nH]nc2Cl)n[nH]1 14.3%
CNc1nnc(-c2cc3cc(Cl)ccc3oc2=O)s1 -24.2%
Nc1nnc(-c2cc3ccccc3oc2=O)s1 3.8%
CC1(C)Cc2c(sc3nc4n(c(=N)c23)CCC4)CO1 -9.9%
CC1(C)Cc2c(sc3nc4n(c(=O)c23)CCC4)CO1 -3.1%
CCCN1C(=O)NC2(O)C(=O)c3ccccc3C12O (stereo not drawn) 0.4%
C=CCOC(=O)C1=C(C)NC2(O)c3ccccc3C(=O)C12O (stereo not drawn) 10.9%
CCSc1nc2c(c(=O)n1CC)SC(C)C2 (stereo not drawn) -16%
Cn1c(=O)c2c(nc(NCCNC(=O)c3ccco3)n2Cc2ccc(Cl)cc2Cl)n(C)c1=O 6.4%
CN1/C(=C/C=N/n2cnnc2)C(C)(C)c2ccccc21 16.4%
CN1/C(=C\C(=O)c2ccco2)C(C)(C)c2ccccc21 3.8%
C=CCn1c(Cc2csc(N)n2)nnc1SCC(=O)Nc1ccccc1C(F)(F)F 21.5%
CC(=O)Oc1ccc2c(C)cc(=O)oc2c1 24.6%
CC(=O)c1cc2c(C)cc(=O)oc2cc1O 15.2%
CCOC(=O)C(C)n1cnc2c(cnn2-c2ccc(Cl)cc2)c1=O (stereo not drawn) 1.3%
CCc1nnc(NC(=O)c2ccc(S(=O)(=O)N3CCCCCC3)cc2)s1 -15.9%
COc1ccc(C(c2nnnn2C2CCCC2)N2CCC(C(N)=O)CC2)c(OC)c1 (stereo not drawn) -65.7%
Cc1cc([N+](=O)[O-])ccc1NCc1ccccc1 47.4%
COc1ccc(CNc2cc([N+](=O)[O-])ccc2OC)cc1 31.1%
Cc1cc(-c2nc3ncccc3o2)ccc1NC(=O)CC(C)C -19.3%
CSc1cccc(NC(=O)/C=C/c2ccc(Cl)cc2)c1 20.8%
CSc1cccc(NC(=O)Nc2ccccc2)c1 2.1%
CCS(=O)(=O)n1nc(-c2ccc(C)cc2)nc1N 13.8%
CCCN1C(=O)/C(=C/C=C2\N(CC)c3ccccc3C2(C)C)SC1=S 22.7%
CCN1C(=O)C(O)(CC(=O)/C=C/C=C/c2ccccc2)c2ccccc21 (stereo not drawn) -9.7%
Cn1c(=O)oc2cc(S(=O)(=O)N3CCC(C(=O)N4CCc5ccccc5C4)CC3)ccc21 12.8%
Cc1ccc(NC(=S)NCCC(c2ccccc2)c2ccccc2)c(C)c1 -44%
O=C1CC(SCCc2nc3ccccc3[nH]2)C(=O)N1c1ccc(Cl)cc1 (stereo not drawn) -15.3%
COc1ccc(C2=C(C=Nc3c(C)n(C)n(-c4ccccc4)c3=O)C(c3ccccc3C)c3ccccc3O2)cc1OC (stereo not drawn) -61%
Cc1ccc(NC(=O)CCn2cccc2)cc1C 5.5%
O=C(CSc1nc2ccccc2s1)N1c2ccccc2Sc2ccc(Cl)cc21 9.1%
O=c1oc2ccccc2n1CSc1nc2ccccc2s1 46.4%
CCOc1ccc(C(CCc2ccccc2)NC(=O)c2ccccc2OC)cc1OCC (stereo not drawn) -15.5%
CS(=O)(=O)N1CCN(c2nc3ccccc3s2)CC1 2.4%
COc1ccc(NC(=O)/C(C#N)=C/c2ccc(Br)o2)cc1 -0.4%
COc1cc(/C=C(\C#N)C(=O)Nc2ccc(SC(F)F)cc2)cc(OC)c1OC -62%
CCc1ccc(/C(C)=N\Nc2ccc([N+](=O)[O-])cc2)cc1 26.2%
C/C(=N\Nc1nc(N)cc(Cl)n1)c1cccc([N+](=O)[O-])c1 -13.2%
COCCNC(=O)C(c1cccc(OC)c1)N(C(=O)Cn1nnc2ccccc21)c1cccnc1 (stereo not drawn) -24%
CCOc1ccccc1C(=O)Nc1ccc(S(=O)(=O)N2CCOCC2)cc1 -60.6%
CCOc1ccc(Cl)cc1/C=N/O 10.1%
O/N=C/c1cc(Cl)ccc1OCc1ccccc1Cl 0%
COc1cccc(C(=O)NCCC2=CCCCC2)c1 8.1%
COc1cc(/C=N/NC(N)=S)ccc1OCC(=O)Nc1ccc(C)c(C)c1 4.4%
CN1c2ccccc2C(C)(C)C12C=Cc1cc(O)ccc1O2 (stereo not drawn) 27.8%
CN1c2ccccc2C(C)(C)C12C=Nc1c(ccc3ccccc13)O2 (stereo not drawn) 0.3%
CC1=NN(C(=O)Cc2ccc([N+](=O)[O-])cc2)C(O)(c2ccccc2)C1 (stereo not drawn) -32.3%
CCOc1ccc(-c2nnc3sc(COc4ccc(C)cc4)nn23)cc1 -25.7%
CCOc1ccc(-c2nnc3sc(COc4ccccc4)nn23)cc1 8.3%
CCN(CC)S(=O)(=O)c1cc([N+](=O)[O-])ccc1NNC(=O)Nc1ccc(Cl)c(Cl)c1 -23.2%
Cc1cc(-c2nnc(SCC(=O)N3C(C)CCCC3C)o2)no1 (stereo not drawn) 0.5%
CCOC(=O)C1=C(O)/C(=C/c2cc(OC)c(OC)c(OC)c2)N=C1C -30.7%
CCOC(=O)C1=C(O)/C(=C\c2ccc(OC)c(OC)c2)N=C1C -24.6%
Cc1nn(-c2ccccc2)c(C)c1CCC(=O)O -21.2%
Cc1cc2cc(CN(CCCO)S(=O)(=O)c3cccc4nsnc34)c(=O)[nH]c2cc1C -57.9%
